Source: PubChem BioAssay (NCATS)
Inconclusive results are not listed. Calls of active or inactive are those of the source. Calls come from the whole dose curve; as a rule, active = well fitted inhibition curve with a large enough effect; inconclusive = small, poorly fitted or top-dose-only effect; inactive = flat fitted curve, though single readings scatter.

What was measured:
Assay in all cases: qHTS profiling for inhibitors of Plasmodium falciparum proliferation (AID 504749); note: nearly all actives have a fitted effect of over 60% in size
Conditions in all cases: P. falciparum in erythrocytes, SYBR Green DNA, 72 h; series mostly up to 28.7 µM
[1] = tested on: CP215
Outline: (§1)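 Readout was DNA-dye fluorescence from lysed cultures, ex 485/em 535 nm. Parasitized red cells had grown 72 h with compound; data scaled between 0.29 uM artemisinin and DMSO wells and corrected using vehicle-only plates.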

[2] = tested on: CP217
Outline: as §1

[3] = tested on: CP237
Outline: as §1

[4] = tested on: CP238
Outline: as §1

[5] = tested on: CP247
Outline: as §1

[6] = tested on: CP250
Outline: as §1

[7] = tested on: CP252
Outline: as §1

[8] = tested on: CP256
Outline: as §1

[9] = tested on: CP260
Outline: as §1

[10] = tested on: CP262
Outline: as §1

[11] = tested on: CP265
Outline: as §1

[12] = tested on: CP268
Outline: as §1

[13] = tested on: CP269
Outline: as §1

[14] = tested on: CP291
Outline: as §1

[15] = tested on: CP297
Outline: as §1

[16] = tested on: CP305
Outline: as §1

[17] = tested on: CP315
Outline: as §1

[18] = tested on: CP325
Outline: as §1

[19] = tested on: CP329
Outline: as §1

[20] = tested on: CP335
Outline: as §1

[21] = tested on: DFO2036
Outline: as §1

[22] = tested on: DIV14
Outline: as §1

[23] = tested on: DIV17
Outline: as §1

[24] = tested on: DIV30
Outline: as §1

[25] = tested on: Dd2
Outline: as §1

[26] = tested on: ECU
Outline: as §1

[27] = tested on: FAB9
Outline: as §1

[28] = tested on: GB4
Outline: as §1

[29] = tested on: HB3
Outline: as §1

[30] = tested on: JCK
Outline: as §1

[31] = tested on: N140
Outline: as §1

[32] = tested on: P93_24
Outline: as §1

[33] = tested on: P94_40
Outline: as §1

[34] = tested on: PAD
Outline: as §1

[35] = tested on: PC15
Outline: as §1

[36] = tested on: PC26
Outline: as §1

[37] = tested on: PC49
Outline: as §1

[38] = tested on: SC27B
Outline: as §1

[39] = tested on: TAB109
Outline: as §1

[40] = tested on: TAB113
Outline: as §1

[41] = tested on: TAB165
Outline: as §1

[42] = tested on: W2
Outline: as §1

Measured: Potency

Oc1ccc(/C=C\c2cc(O)cc(O)c2)cc1
inactive: all assays above
